Publication PMC5540273 (PLoS ONE, 2017)

Key:
Conditions in all cases: concentration: 1 μM, replicates: in singlicate; n = 1
ERN1 = test system: ERN1
FAK = test system: T1, FAK
T1 construct: gene PTK2

FER = test system: FER
FES = test system: FES
FGFR1 = test system: FGFR1
FGFR2 = test system: FGFR2
FGFR3 = test system: FGFR3
FGFR4 = test system: FGFR4
FGR = test system: FGR
FLT1 = test system: FLT1
FLT3-autoinhibited = test system: FLT3-autoinhibited
FLT3 = test system: FLT3
FLT4 = test system: FLT4
FRK = test system: FRK
FYN = test system: FYN
GAK = test system: GAK
GCN2(Kin.Dom.2,S808G) = test system: T2, GCN2(Kin.Dom.2,S808G)
T2 construct: gene EIF2AK4

GRK1 = test system: GRK1
GRK2 = test system: T3, GRK2
T3 construct: gene ADRBK1

GRK3 = test system: T4, GRK3
T4 construct: gene ADRBK2
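Further: KINOMEscan kinase panel screen.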

Question: Cc1cccc(Cn2ccn3c(=O)cc(N4CCOCC4)nc23)c1 [GSK2297542] was tested. Which “%Inh” value (ERN1) did it give?
Answer: 16%

Question: And the “%Inh” value (FAK)?
Answer: 0%

Question: And the “%Inh” value (FER)?
Answer: 30%

Question: What about the “%Inh” value (FES) of the same compound?
Answer: 10%

Question: And the “%Inh” value (FGFR1)?
Answer: 0%

Question: What about the “%Inh” value (FGFR2) of the same compound?
Answer: 16%

Question: And the “%Inh” value (FGFR3)?
Answer: 16%

Question: And the “%Inh” value (FGFR4)?
Answer: 10%

Question: What about the “%Inh” value (FGR) of the same compound?
Answer: 32%

Question: What about the “%Inh” value (FLT1) of the same compound?
Answer: 20%

Question: What about the “%Inh” value (FLT3-autoinhibited) of the same compound?
Answer: 2%

Question: What about the “%Inh” value (FLT3) of the same compound?
Answer: 11%

Question: What about the “%Inh” value (FLT4) of the same compound?
Answer: 0%

Question: What about the “%Inh” value (FRK) of the same compound?
Answer: 7%

Question: What about the “%Inh” value (FYN) of the same compound?
Answer: 21%

Question: And the “%Inh” value (GAK)?
Answer: 20%

Question: And the “%Inh” value (GCN2(Kin.Dom.2,S808G))?
Answer: 6%

Question: And the “%Inh” value (GRK1)?
Answer: 0%

Question: What about the “%Inh” value (GRK2) of the same compound?
Answer: 0%

Question: And the “%Inh” value (GRK3)?
Answer: 16%

Question: What does the source list for NS(=O)(=O)c1cccc(-c2ccc3nccc(-c4cccc(S(N)(=O)=O)c4)c3c2)c1 [GW867253]?
Answer: %Inh (ERN1): 39%; %Inh (FAK): 0%; %Inh (FER): 0%; %Inh (FES): 0%; %Inh (FGFR1): 11%; %Inh (FGFR2): 0%; %Inh (FGFR3): 0%; %Inh (FGFR4): 0%; %Inh (FGR): 0%; %Inh (FLT1): 0%; %Inh (FLT3-autoinhibited): 0%; %Inh (FLT3): 0%; %Inh (FLT4): 0%; %Inh (FRK): 0%; %Inh (FYN): 0%; %Inh (GAK): 14%; %Inh (GCN2(Kin.Dom.2,S808G)): 3%; %Inh (GRK1): 27%; %Inh (GRK2): 0%; %Inh (GRK3): 0%

Question: Cc1ccc(NC(=O)c2ccnc(N3CCN(C)CC3)c2)cc1-c1ccc(C(=O)NCC2CC2)cc1 [GW775604] was tested. Which “%Inh” value (ERN1) did it give?
Answer: 0%

Question: And the “%Inh” value (FAK)?
Answer: 0%

Question: What about the “%Inh” value (FER) of the same compound?
Answer: 24%

Question: And the “%Inh” value (FES)?
Answer: 0%

Question: What about the “%Inh” value (FGFR1) of the same compound?
Answer: 0%

Question: And the “%Inh” value (FGFR2)?
Answer: 0%

Question: And the “%Inh” value (FGFR3)?
Answer: 0%

Question: And the “%Inh” value (FGFR4)?
Answer: 0%

Question: What about the “%Inh” value (FGR) of the same compound?
Answer: 8%

Question: And the “%Inh” value (FLT1)?
Answer: 0%

Question: And the “%Inh” value (FLT3-autoinhibited)?
Answer: 0%

Question: What about the “%Inh” value (FLT3) of the same compound?
Answer: 0%

Question: What about the “%Inh” value (FLT4) of the same compound?
Answer: 0%

Question: And the “%Inh” value (FRK)?
Answer: 0%

Question: And the “%Inh” value (FYN)?
Answer: 0%

Question: What about the “%Inh” value (GAK) of the same compound?
Answer: 0%

Question: And the “%Inh” value (GCN2(Kin.Dom.2,S808G))?
Answer: 0%

Question: And the “%Inh” value (GRK1)?
Answer: 0%

Question: And the “%Inh” value (GRK2)?
Answer: 0%

Question: What about the “%Inh” value (GRK3) of the same compound?
Answer: 33%

Question: What does the source list for COC(=O)Nc1nc2cc(Oc3ccc(NC(=O)Nc4cc(F)ccc4F)cc3)ccc2[nH]1.Cl [GW701424]?
Answer: %Inh (ERN1): 0%; %Inh (FAK): 0%; %Inh (FER): 0%; %Inh (FES): 0%; %Inh (FGFR1): 0%; %Inh (FGFR2): 0%; %Inh (FGFR3): 19%; %Inh (FGFR4): 6%; %Inh (FGR): 9%; %Inh (FLT1): 99%; %Inh (FLT3-autoinhibited): 14%; %Inh (FLT3): 99.2%; %Inh (FLT4): 85%; %Inh (FRK): 20%; %Inh (FYN): 0%; %Inh (GAK): 0%; %Inh (GCN2(Kin.Dom.2,S808G)): 0%; %Inh (GRK1): 11%; %Inh (GRK2): 0%; %Inh (GRK3): 50%

Question: Which “%Inh” value (ERN1) does the source give for NS(=O)(=O)CCc1cccc(Nc2nccc(-c3c(-c4cccc(NC(=O)c5c(F)cccc5F)c4)nn4ccccc34)n2)c1 [GSK336735] here?
Answer: 21%

Question: What about the “%Inh” value (FAK) of the same compound?
Answer: 4%

Question: And the “%Inh” value (FER)?
Answer: 73%

Question: And the “%Inh” value (FES)?
Answer: 22%

Question: What about the “%Inh” value (FGFR1) of the same compound?
Answer: 44%

Question: And the “%Inh” value (FGFR2)?
Answer: 46%

Question: What about the “%Inh” value (FGFR3) of the same compound?
Answer: 36%

Question: And the “%Inh” value (FGFR4)?
Answer: 0%

Question: And the “%Inh” value (FGR)?
Answer: 98.8%

Question: What about the “%Inh” value (FLT1) of the same compound?
Answer: 99.3%

Question: What about the “%Inh” value (FLT3-autoinhibited) of the same compound?
Answer: 11%

Question: And the “%Inh” value (FLT3)?
Answer: 98.9%

Question: What about the “%Inh” value (FLT4) of the same compound?
Answer: 99.2%

Question: What about the “%Inh” value (FRK) of the same compound?
Answer: 97.2%

Question: And the “%Inh” value (FYN)?
Answer: 96.7%

Question: And the “%Inh” value (GAK)?
Answer: 28%

Question: What about the “%Inh” value (GCN2(Kin.Dom.2,S808G)) of the same compound?
Answer: 87%

Question: And the “%Inh” value (GRK1)?
Answer: 0%

Question: What about the “%Inh” value (GRK2) of the same compound?
Answer: 0%

Question: What about the “%Inh” value (GRK3) of the same compound?
Answer: 89%
